Screens from PubChem BioAssay.
Compounds with a hit are over-represented: about 6.3% of the library has one in this group of screens.
DPM-DC inhibit: S. pneumoniae DPM-DC inhibitors, primary screen, biochemical, PK/LDH-coupled NADH fluorescence; purified DPM-DC; diphosphomevalonate decarboxylase (Streptococcus pneumoniae D39); 65,000 compounds, 0.49% hits; calls only at 10 µM;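 active = the 320 compounds with the highest percent inhibition in the single-dose primary screen, excluding strongly autofluorescent ones, cut at about 32% in these data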;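 note: kinetic rate of NADH fluorescence loss reporting ADP formed by the decarboxylase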
MK inhibit: S. pneumoniae MK inhibitors, primary screen, biochemical, PK/LDH-coupled NADH absorbance. purified MK, PK/LDH-coupled NADH absorbance 340 nm. 65,000 compounds, 0.48% hits. inhibition, % at 10 µM. mevalonate kinase [Streptococcus pneumoniae D39];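 active = ranked among the strongest by inhibition in the single 10 µM screen, a fixed top-ranked set picked for dose follow-up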
A340 absorber: compound light absorbance at 340 nm, profiling panel, artefact control, biochemical, MLSMR library, data from PS, PMK, MK assays. compound absorbance at 340 nm, fold over control. fold change at 10 µM. 65,000 tested, under 10 active;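 active = at 10 µM dose, initial 340 nm absorbance at least 2 fold that of control wells; inactive = change under 2 fold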;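 note: initial absorbance extrapolated from kinetic A340 decline of NADH oxidation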
Autofluor 339: intrinsic fluorescence of library compounds, ex339/em460 – biochemical, MLSMR library, data from DPM-DC assay, artefact control, profiling panel; compound autofluorescence, ex339/em460 nm, NADH buffer; hits give high values; 1 = no-compound wells, NADH background; fluorescence fold increase at 10 µM; 65,000 compounds, 5.5% hits; AID 709, 2007;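 active = at 10 µM, mean starting fluorescence two-fold or more over control wells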;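 note: signal is the first read of a kinetic run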
PMK inhibit: S. pneumoniae PMK inhibitors, primary screen, biochemical, mevalonate pathway, pilot trial included. phosphomevalonate kinase (Streptococcus pneumoniae D39). purified PMK, PK/LDH-coupled NADH absorbance 340 nm. inhibition, % at 10 µM. 65,000 compounds, 0.49% hits;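 active = top-ranked compounds by inhibition in the single 10 µM screen, taking a fixed number of the strongest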;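 note: 0% = full reaction with DMSO carrier and 100% = background rate without enzyme reaction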
NADH enzymes: inhibitors of PK/LDH coupling enzymes, profiling panel, artefact control, biochemical, MLSMR library; IC50, µM (highest dose often 10 µM), inactives show at the top dose inhibition; 65,000 compounds, 0.02% hits; coupled PK/LDH NADH assays, four targets;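 active = single-dose screening hits from any of four coupled enzyme assays that gave an IC50 when retested across doses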;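 note: the DPM-DC format reads NADH fluorescence rather than 340 nm absorbance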
* hit, by the source's call; i = inactive; nt = no result shown; + = active, no number.

SMILES	DPM-DC inhibit	MK inhibit	A340 absorber	Autofluor 339	PMK inhibit	NADH enzymes
CCOC(=O)Nc1nnc(-c2cccc(OC)c2)s1	nt	5	1	3.8*	0	3%
CC(C)Cn1nc(NC(=O)C(C)(C)C)c2cc3ccccc3nc21	i	0	1	1.7	5	6%
COc1cccc2cc(C(=O)N3CCN(c4ccccc4F)CC3)c(=O)oc12	i	0	1	1.2	29*	10%
COc1ccc2[nH]c(=O)c(CN(CC3CCCO3)C(=O)Nc3ccccc3OC)cc2c1 (configuration not stated)	i	10	1.1	2.5*	10	14%
CCOc1ccc2nc(NCCNC(=O)C3CC3)c(C)cc2c1	nt	7	1	3.8*	7	7%
COC(=O)CCCCCNc1ccc(C(=O)OC)cc1N	i	0	1	1.2	2	11%
CCOC(=O)CSc1nc(C2CC2)nc2ccccc12	i	4	1	1.1	14	6%
COc1cc(NC(=O)CN(c2ccc(C)cc2)S(=O)(=O)c2c(C)nn(C)c2C)cc(OC)c1	i	3	1	1.1	15	6%
CC1CCCCN1CCNC(=O)c1cc2c(-c3ccccc3F)nn(C)c2s1 (configuration not stated)	nt	1	1.1	2.1*	8	5%
COCCCNC(=O)CN(c1cccc(Cl)c1)S(C)(=O)=O	i	3	0.99	1.1	0	1%
O=c1c(-c2ccc(Br)cc2)coc2c(CN3CCOCC3)c(O)ccc12	nt	1	1.1	3*	7	4%
Cc1cccc(NC(=O)c2cc(NC(=O)c3ccco3)ccc2N2CCCCC2)c1	nt	6	1	3*	12	3%
Cc1cnc(-c2nnc(N(C)C(=O)C3CCOC3)s2)cn1 (configuration not stated)	i	7	1.1	2*	5	8%
CCOc1ccc2cc(C#N)c(SCC(=O)N3CCCC3)nc2c1	i	13	1	2.1*	9	8%
CN1CCN(C(=O)Cn2c(=O)oc3cc(S(=O)(=O)NCc4ccccc4)ccc32)CC1	i	9	1.1	1.1	7	5%
O=S(=O)(NC1CC2CCC1C2)c1ccc(Br)s1 (configuration not stated)	i	10	1	1.1	10	10%
COCCOC(=O)c1c(C)oc2ccc(OC(=O)c3ccc4c(c3)OCO4)cc12	i	0	1.1	1.1	11	4%
CCSc1nnc(NC(=O)CSc2nc3c(c(=O)n2-c2ccccc2OC)SCC3)s1	i	1	1.1	1.1	17	6%
CCOC(=O)CC(=O)CSc1nc2c(c(C)c1C#N)CCC2	i	0	1	2.7*	16	9%
Cc1cc(-c2ccc(Cl)cc2)n2nc(N)nc2n1	nt	4	1.1	3.6*	0	2%
CCOC(=O)c1sc2nc(C)cc(C)c2c1N	nt	6	1	2.4*	8	4%
Cc1nn(-c2ccc(F)cc2F)c2c1-c1nc(N3CCCC3)ncc1CC2	nt	0	1	5.1*	11	6%
Oc1ccccc1C1=Nc2ncnn2C(c2ccccc2)C1 (configuration not stated)	i	5	1.1	1.1	3	3%
Cc1cccc(NC(=O)c2cc(-c3ccco3)nc3ccccc23)n1	nt	1	1.1	4.9*	6	4%
CCN(CC)c1nc(N)c2c(N)nc3c(c2c1C#N)CC(c1ccccc1)O3 (configuration not stated)	nt	6	1.1	2.1*	14	10%
SMILES	DPM-DC inhibit	MK inhibit	A340 absorber	Autofluor 339	PMK inhibit	NADH enzymes
CCOc1ccc(OCC(=O)N2CCOCC2)cc1	i	11	1.1	1.1	0	4%
CCn1cc(C(=O)NCCc2ccccc2)c(=O)c2cc(F)c(N3CCN(C)CC3)cc21	i	0	1	1.6	4	4%
CCCCc1cc(=O)oc2cc(C)c(CN3CCCC3)c(O)c12	i	4	1.1	1.2	6	5%
CCN1CCN(c2cc(C)c3cc(NC(=O)c4ccc5c(c4)OCO5)ccc3n2)CC1	i	4	1.1	1.1	3	3%
COC(=O)c1cc2nc(-c3ccc(OC)cc3)cc(C(F)(F)F)n2n1	nt	11	1	2.2*	0	6%
COc1ccc(N(C)C(=O)CCC(=O)Nc2ccc3nc(N4CCOCC4)cc(C)c3c2)c(OC)c1	nt	4	1	4.8*	13	9%
COc1ccc2[nH]cc(C(=O)CN3CCN(C/C=C/c4ccccc4)CC3)c2c1	i	6	1.1	1.2	6	6%
Fc1ccc(-c2nc3nc4ccccc4nc3n2Cc2ccco2)cc1	i	2	1.1	1.4	8	4%
O=C(C1CCN(c2ccc(N3CCOCC3)nn2)CC1)N1CCc2ccccc2C1	nt	2	1	4.7*	15	9%
CN(C(=O)c1ccncc1)c1nnc(-c2ccncc2)s1	nt	7	0.98	3.6*	9	8%
O=C(Nc1ccc(F)cc1)N1CCC(c2nc3c(nnn3Cc3cccc(Cl)c3)c(=O)[nH]2)CC1	i	49*	1	0.97	9	22%
COCCCNC(=O)c1c(N)n(/N=C/c2cccnc2)c2nc3ccccc3nc12	nt	6	1.1	2.3*	11	9%
CNC(=O)c1nnn(Cc2ccccc2)c1NC(=O)C(F)(F)F	i	0	1	1.1	13	7%
O=C(CN1C(=O)c2cccc3cccc1c23)N1CCN(c2ccccc2)CC1	i	0	1	1.2	19	7%
CC(C)CC(=O)Nc1ccc2oc(-c3ccncc3)nc2c1	nt	6	1	3.7*	16	11%
COc1cccc2cc(-c3nc(-c4cccs4)cs3)c(=O)oc12	nt	13	1	4.6*	8	11%
CC(C)C(NS(=O)(=O)c1ccc2c(c1)oc(=O)n2C)C(=O)N1CCN(Cc2ccccc2)CC1 (configuration not stated)	i	2	1	1.1	0	1%
O=C1C2C(C(=O)N1Cc1cccnc1)C1C=CC2C12CC2 (configuration not stated)	i	11	1	1.1	6	6%
CC(=O)c1cccc(NS(=O)(=O)N2CCCCC2)c1	i	6	1	1.1	8	5%
CCN(CC)c1ccc(-c2c(C#N)c(N)nc(OC)c2C#N)cc1	nt	4	1.1	2.5*	0	1%
